Structures can show the parent of a compound that is named as a salt. Values without a mark were called inactive.

For one test, the system named is A549-TUBA1B-RELA. Description: phenotypically active (imaging signature differs from DMSO and reproducible) at any of 0.3-9 uM (binary (1 = active, 0 = inactive)); higher = active. As to conditions: treatment time: 24 h. In a few lines:
(§1)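 Live-cell features were measured per well and normalised to solvent control wells after fifteen gene-edited A549, HepG2 and WPMY1 reporter lines had been treated for 24 h at 0.3, 1, 3 or 9 µM in four wells each. A condition was deviating when ≥3 of 4 wells sat beyond the 95th percentile of control Euclidean distances. It was reproducible when the median replicate Pearson correlation exceeded the 95th percentile of non-replicates. Phenotypic activity demanded both.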
In the case of `CC(C)[N+](C)(CCC(C(N)=O)(c1ccccc1)c1ccccc1)C(C)C` [isopropamide-iodide], the phenotypically active was 0. In the case of `CC(C)N(CCC(C(N)=O)(c1ccccc1)c1ccccn1)C(C)C` (stereo not drawn) [disopyramide], the phenotypically active is 0. Consider `O=C1C[C@@H]2OCC=C3C[N+]4([O-])CC[C@]56c7ccccc7N1[C@H]5[C@H]2[C@H]3C[C@@H]64` (stereo partly drawn) [Genostrychnine base], for which the phenotypically active was 0. Same read-out and setting: under `C[C@@H]1CN([C@H]2CC[C@](C#N)(c3ccc(F)cc3)CC2)CC[C@]1(C(=O)O)c1ccccc1` [levocabastine] stands 0; under `Cc1ccc(C[N+](C)(C)C)o1` [5-Methylfurmethiodide], 0. Same read-out and setting: under `COc1cc2c3cc1Oc1cc(ccc1O)C[C@@H]1c4c(cc(OC)c(O)c4Oc4cccc(c4)C[C@@H]3N(C)CC2)CC[N+]1(C)C` [Tubocurarine chloride pentahydrate (+)] stands 0; under `CCCC(C)C1(CC)C(=O)N=C(S)NC1=O` (stereo not drawn) [thiopental], 0. Turning to `C=C1[C@H]2C[C@@]3([C@@H]1O)[C@@H](C[C@@H]2O)[C@]12[C@@H]4C[C@H]3[C@H]1N(CC)C[C@]4(C)CC[C@@H]2O` [Napelline], the phenotypically active was 0. On the same count and under the same terms, the same measure for `CO[C@H](C)[C@](O)(C(=O)OCC1=CCN2CC[C@H](O)[C@@H]12)C(C)C` [Heliotrine]: 0; for `C/C=C1\C[C@@H](C)[C@](O)(CO)C(=O)OCC2=CCN3CC[C@@H](OC1=O)[C@@H]23` [Retrorsine]: 0; for `CN(C)NC(=O)CCC(=O)O` [Daminozide]: 0. Turning to `CN1[C@@H]2CC(=O)C[C@H]1[C@H](O)C2` [6-Hydroxytropinone], the phenotypically active was 0.

As for `COc1ccc2c3c1O[C@H]1C(=O)CC[C@H]4[C@@H](C2)N(C)CC[C@]314` [hydrocodone], the phenotypically active is 0. On the same count and under the same terms, under `CCN(C(C)=O)c1cccc(-c2ccnc3c(C#N)cnn23)c1` [zaleplon] stands 0. Same read-out and setting: the same measure for `C[N+]1([O-])[C@@H]2C[C@@H](OC(=O)[C@H](CO)c3ccccc3)C[C@H]1[C@@H]1O[C@@H]12` (stereo partly drawn) [Genoscopolamine HBr]: 0; for `NCC1(CC(=O)O)CCCCC1` [gabapentin]: 0; for `CN1CCc2cc3c(cc2[C@H]1[C@@H]1OC(=O)c2c1ccc1c2OCO1)OCO3` [bicuculine]: 0.

In the case of `c1cncc(C2CC3CCN2CC3)c1` (stereo not drawn) [RJR 2429 dihydrochloride], the phenotypically active is 0. On the same count and under the same terms, the same measure for `CC1=CC(=O)C2=C(C)C[C@H](O)[C@@H]3[C@H](OC(=O)[C@H]3C)[C@@H]12` [Austricine hydrate]: 0; for `C=C(C)[C@H]1CN[C@H](C(=O)O)[C@H]1CC(=O)O` [Kainic acid]: 0; for `C[C@H]1CCC2(NC1)O[C@H]1C[C@H]3[C@@H]4CC[C@H]5C[C@@H](O[C@@H]6O[C@H](CO)[C@H](O[C@@H]7O[C@H](CO)[C@@H](O)[C@H](O[C@@H]8OC[C@@H](O)[C@H](O)[C@H]8O)[C@H]7O[C@@H]7O[C@H](CO)[C@@H](O)[C@H](O)[C@H]7O)[C@H](O)[C@H]6O)CC[C@]5(C)[C@H]4CC[C@]3(C)[C@H]1[C@@H]2C` (stereo partly drawn) [Tomatine]: 0. On the same count and under the same terms, under `CN1[C@@H]2C[C@@H](OC(=O)[C@H](CO)c3ccccc3)C[C@H]1[C@@H]1O[C@@H]12` [Scopolamine hydrobromide] stands 0.

The subject of another test is HepG2-ACTB-RAB5A. The test is described as above. As to conditions: treatment time: 24 h. Summed up:
as §1
As for `N[C@@H]1C[C@H]1c1ccccc1` [Tranylcypromine hydrochloride], the phenotypically active is 0. Same read-out and setting: under `C/C=C1\CN2CC[C@]34c5cc(OC)ccc5N5C(=O)C(O)OC[C@@H]([C@H]53)[C@H]1C[C@H]24` (stereo partly drawn) [10-Methoxy-o-demethyltsilanine] stands 0. Same read-out and setting: the same measure for `Fc1ccccc1C1=NCC(=S)N(CC(F)(F)F)c2ccc(Cl)cc21` [quazepam]: 0; for `COc1c2c(cc3c1OCO3)CC[N+](C)=C2` [Cotarnine chloride]: 0. Turning to `N[C@H]1C[C@@H]1c1ccccc1` [tranylcypromine], the phenotypically active is 0.

As to `O=c1ccc2ccc3occc3c2o1` [Angelicin], the phenotypically active is 0. For the compound `C[C@]12COC(=O)C[C@@H]1CC[C@@H]1[C@@H]2CC[C@@]2(C)[C@H]1CC[C@]2(C)O` [oxandrolone], the phenotypically active was 0. Take `CC(C)C[C@H](CN)CC(=O)O` [pregabalin]: the phenotypically active was 0. On the same count and under the same terms, the same measure for `NC(=S)N/N=C/c1coc2ccccc2c1=O`: 0. On the same count and under the same terms, under `O[C@H]1[C@H](O)[C@@H](O)CN2CC[C@H](O)[C@H]12` [Castanospermine] stands 0. As for `Cc1ccc(-c2nc3ccc(C)cn3c2CC(=O)N(C)C)cc1` [zolpidem], the phenotypically active was 0.

In the case of `CN1C(CC(O)c2ccccc2)CCCC1CC(O)c1ccccc1` (stereo not drawn) [Lobelanidine hydrochloride], the phenotypically active was 0.

Take `CNC(=O)Oc1ccc2c(c1)[C@]1(C)CCN(C)O[C@@H]1N2C` [Geneserine]: the phenotypically active was 0. The same measure, in the same setting: the same measure for `COc1ccc(C(=O)OC2C[C@H]3CC[C@H](C2)N3C)cc1OC` (stereo partly drawn) [Convolamine hydrochloride]: 0; for `CC(C)[N+](C)(CCC(C(N)=O)(c1ccccc1)c1ccccc1)C(C)C` [isopropamide-iodide]: 0; for `CC(C)N(CCC(C(N)=O)(c1ccccc1)c1ccccn1)C(C)C` (stereo not drawn) [disopyramide]: 0. Same read-out and setting: the same measure for `O=C1C[C@@H]2OCC=C3C[N+]4([O-])CC[C@]56c7ccccc7N1[C@H]5[C@H]2[C@H]3C[C@@H]64` (stereo partly drawn) [Genostrychnine base]: 0.

For the compound `C[C@@H]1CN([C@H]2CC[C@](C#N)(c3ccc(F)cc3)CC2)CC[C@]1(C(=O)O)c1ccccc1` [levocabastine], the phenotypically active is 0. For the compound `Cc1ccc(C[N+](C)(C)C)o1` [5-Methylfurmethiodide], the phenotypically active is 0. The same measure, in the same setting: under `COc1cc2c3cc1Oc1cc(ccc1O)C[C@@H]1c4c(cc(OC)c(O)c4Oc4cccc(c4)C[C@@H]3N(C)CC2)CC[N+]1(C)C` [Tubocurarine chloride pentahydrate (+)] stands 0; under `CCCC(C)C1(CC)C(=O)N=C(S)NC1=O` (stereo not drawn) [thiopental], 0. On the same count and under the same terms, under `C=C1[C@H]2C[C@@]3([C@@H]1O)[C@@H](C[C@@H]2O)[C@]12[C@@H]4C[C@H]3[C@H]1N(CC)C[C@]4(C)CC[C@@H]2O` [Napelline] stands 0; under `CO[C@H](C)[C@](O)(C(=O)OCC1=CCN2CC[C@H](O)[C@@H]12)C(C)C` [Heliotrine], 0; under `C/C=C1\C[C@@H](C)[C@](O)(CO)C(=O)OCC2=CCN3CC[C@@H](OC1=O)[C@@H]23` [Retrorsine], 0.

With `CN(C)NC(=O)CCC(=O)O` [Daminozide], the phenotypically active is 0. For the compound `CN1[C@@H]2CC(=O)C[C@H]1[C@H](O)C2` [6-Hydroxytropinone], the phenotypically active was 0. Turning to `COc1ccc2c3c1O[C@H]1C(=O)CC[C@H]4[C@@H](C2)N(C)CC[C@]314` [hydrocodone], the phenotypically active was 0. With `CCN(C(C)=O)c1cccc(-c2ccnc3c(C#N)cnn23)c1` [zaleplon], the phenotypically active is 0. As to `C[N+]1([O-])[C@@H]2C[C@@H](OC(=O)[C@H](CO)c3ccccc3)C[C@H]1[C@@H]1O[C@@H]12` (stereo partly drawn) [Genoscopolamine HBr], the phenotypically active was 0.

`NCC1(CC(=O)O)CCCCC1` [gabapentin]: the phenotypically active was 0. For the compound `CN1CCc2cc3c(cc2[C@H]1[C@@H]1OC(=O)c2c1ccc1c2OCO1)OCO3` [bicuculine], the phenotypically active was 0. Same read-out and setting: the same measure for `c1cncc(C2CC3CCN2CC3)c1` (stereo not drawn) [RJR 2429 dihydrochloride]: 0; for `CC1=CC(=O)C2=C(C)C[C@H](O)[C@@H]3[C@H](OC(=O)[C@H]3C)[C@@H]12` [Austricine hydrate]: 0; for `C=C(C)[C@H]1CN[C@H](C(=O)O)[C@H]1CC(=O)O` [Kainic acid]: 0.

With `C[C@H]1CCC2(NC1)O[C@H]1C[C@H]3[C@@H]4CC[C@H]5C[C@@H](O[C@@H]6O[C@H](CO)[C@H](O[C@@H]7O[C@H](CO)[C@@H](O)[C@H](O[C@@H]8OC[C@@H](O)[C@H](O)[C@H]8O)[C@H]7O[C@@H]7O[C@H](CO)[C@@H](O)[C@H](O)[C@H]7O)[C@H](O)[C@H]6O)CC[C@]5(C)[C@H]4CC[C@]3(C)[C@H]1[C@@H]2C` (stereo partly drawn) [Tomatine], the phenotypically active is 0. Take `CN1[C@@H]2C[C@@H](OC(=O)[C@H](CO)c3ccccc3)C[C@H]1[C@@H]1O[C@@H]12` [Scopolamine hydrobromide]: the phenotypically active is 0.
